# From PubChem
# TRHR enhancer-1: allosteric enhancers of human TRH receptor; P34981; TRHR cells, fluo-8 calcium fluorescence, EC20 TRH enhancement; enhancement, % at 2 µM; hit rate 0.66% among 360,000; AID 493056; in the data active means enhancement above about 30%; further: 0% is about no effect
#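 TRHR-expressing cells loaded with fluo-8 calcium dye were read kinetically (ex 480/em 530) during compound addition, then stimulated with an EC20 of TRH (10 nM final). Enhancement of the Gq-mediated intracellular calcium response was scored.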
# D1 antagonist: blocks dopamine activation of the human D1 receptor | P21728 | HEK293 TREx D1 cells, calcium flux, dopamine EC80; hits give low values | activity change, negative = inhibition, % at 10 µM | hit rate 3.2% among 360,000; in the data active means activity change below about -30%; further: on the % scale 0 is the no-effect control and ±100 the full control effect
# Target sequence (P21728 whole entry, looked up): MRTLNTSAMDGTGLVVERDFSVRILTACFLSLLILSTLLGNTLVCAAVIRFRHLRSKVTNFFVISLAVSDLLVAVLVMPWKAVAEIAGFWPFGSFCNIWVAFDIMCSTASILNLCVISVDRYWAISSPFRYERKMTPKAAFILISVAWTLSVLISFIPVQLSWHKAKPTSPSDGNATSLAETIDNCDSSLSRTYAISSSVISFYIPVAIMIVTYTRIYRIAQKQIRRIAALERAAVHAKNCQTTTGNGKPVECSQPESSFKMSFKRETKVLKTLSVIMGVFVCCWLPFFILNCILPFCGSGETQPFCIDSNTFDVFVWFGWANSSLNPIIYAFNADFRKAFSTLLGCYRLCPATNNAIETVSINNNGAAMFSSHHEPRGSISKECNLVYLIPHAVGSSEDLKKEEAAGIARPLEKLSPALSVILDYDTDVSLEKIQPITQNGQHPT
#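 Antagonism measured as reduced calcium response to an EC80 dopamine addition following 180 s compound pre-read; cells were inducible HEK293 Trex D1 plated overnight at 30 C, read kinetically at 1 cycle/sec.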
# TRHR agonist-1: activates the human TRH receptor; P34981; activation, % at 2 µM; hit rate 0.18% among 360,000; TRHR cells, calcium flux fluo-8, FDSS agonist mode; further: 0% is about no effect
#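 TRHR-expressing cells loaded with fluo-8 calcium dye; 23 nL library compound pin-transferred, kinetic FDSS fluorescence (Ex 480/Em 530) recorded about 180 s for agonist-induced calcium release, before a 10 nM TRH EC20 addition for potentiator mode.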
# D1 PAM: enhances dopamine response at the human D1 receptor | P21728 | HEK293 TREx D1 cells, calcium flux, dopamine EC20 potentiation | potentiation, % at 10 µM | hit rate 0.036% among 360,000 | AID 504651; in the data active means potentiation above about 30%; further: 0% is about no effect
# D1 ag: human D1 receptor agonism | P21728 | hit rate 1% among 360,000 | HEK293 T-REx D1 cells, calcium flux, agonist mode | activation, % at 2 µM; further: 0% is about no effect
#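 Agonism was scored from calcium flux recorded over 180 s (1 read/s) after pintool compound addition, following a 10-cycle baseline. Cells were inducible force-coupled HEK293 TREx D1, plated overnight at 30 C and loaded with no-wash calcium dye.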
# TRHR enhancer-2: confirmation of human TRH receptor allosteric enhancers. AID 493076. 970 tested, under 10 active. activity change, negative = inhibition, % at 46.1 µM. shares compounds with TRHR enhancer-1. TRH receptor cell assay, enhancer confirmation qHTS; active means well fitted curve in the direction sought with a large enough effect; inconclusive means small, poorly fitted or top-dose-only effect, or another doubt; inactive means no such curve, though single readings can be large; an effect the other way counts as inactive or inconclusive;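 further: compound effect scored on response to added TRH at EC20 of 10 nM; 0% is about no effect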
# TRHR agonist-2: human TRH receptor agonism confirmation; shares compounds with TRHR enhancer-1; TRHR-expressing cells, agonist activation read-out; Potency, µM (top dose mostly 46.1 µM), without a hit: at the highest dose activation, usual class: activators; hit rate 8% among 970; AID 493078; active means well fitted curve in the direction sought with a large enough effect; inconclusive means small, poorly fitted or top-dose-only effect, or another doubt; inactive means no such curve, though single readings can be large; an effect the other way counts as inactive or inconclusive; further: potency means the concentration at half of the fitted maximal effect; 0% is about no effect; nearly all actives have a fitted effect of over 75% in size
# * = called active by the depositor; ? = inconclusive; . = no result shown. The list is not random: actives were taken first. Their share in the collection is about 4.7%. Unless noted, no stated cut-off is given here; in the data, active means activation above about 30%; inactive means the rest.
SMILES,TRHR enhancer-1,D1 antagonist,TRHR agonist-1,D1 PAM,D1 ag,TRHR enhancer-2,TRHR agonist-2
Cc1cc(C)cc(OCC(=O)NCC(c2ccc(Cl)cc2)N2CCCCC2)c1 (configuration not stated),2,18,0,2,5,.,.
CC1CCN(Cc2c(C(=O)N/N=C/c3ccc(C(C)C)cc3)nnn2-c2nonc2N)CC1,52*,22,1,14,0,4,2%
C=C(C)c1cccc(C(C)(C)NC(=O)Nc2cc(C)ccn2)c1,46*,-2,0,-1,5,-12,-1%
CC(NCCC1(C(C)C)CCOC(C)(C)C1)c1cccs1 (configuration not stated),52*,10,0,2,4,-4,3%
CCN(CC)c1ccc(/C=c2\sc3nc4ccccc4n3c2=O)c(O)c1,-2,-38*,26,0,179*,2,21µM*
COc1ccc(-c2nc(C)c(CCNS(=O)(=O)c3cc(C)c(C)cc3C)s2)cc1,0,-20,1,0,0,.,.
COc1ccccc1OCC(=O)OCC(=O)Nc1sccc1C(N)=O,-2,-23,34*,-4,7,-1,?
CCOC(=O)Cn1c(=O)c(F)cn(Cc2ccc(OC)c([N+](=O)[O-])c2)c1=O,67*,2,1,-4,4,-3,-1%
Cc1ccc(NC(=O)c2ccc(CN3CC(=O)N4CCCCC4C3=O)cc2)cc1 (configuration not stated),11,-1,-1,-3,-2,.,.
Cc1ccc(NC(=O)Cn2cc(S(=O)(=O)N3CCCC3)c(S(=O)(=O)N3CCCC3)c2)cc1C,-4,-9,4,5,6,.,.
CCN(CC)CCNC(=S)Nc1ccc2nc3n(c(=O)c2c1)CCCCC3,9,-5,0,-3,3,.,.
CCn1cc(C(=O)N2CCN(c3ccc([N+](=O)[O-])cc3)CC2)c(=O)c2ccc(C)nc21,46*,9,-1,-2,2,16,1%
Cc1oc2ncnc(N3CCCCC3)c2c1C(=O)NCC1CCN(Cc2ccc(F)cc2)CC1,-2,-4,-2,-2,0,.,.
Cc1ccc(NC(=O)Cc2c(C(=O)O)n(C)c3ccccc23)cc1F,1,-1,0,1,0,.,.
Cc1cc2c(n1-c1ccc(C(=O)NCC(C)c3ccccc3)cc1)CCCC2 (configuration not stated),4,4,0,-1,0,.,.
O=c1c2ccccc2[nH]c(=S)n1CCN1CCCCC1,-3,9,0,-13,0,.,.
O=C(N/N=C\c1c(O)ccc2ccccc12)c1ccc(S(=O)(=O)N2CCCCC2)cc1,26,-8,60*,-9,52*,?,18µM*
Cc1ccccc1OCC(O)CN1CCCCC1 (configuration not stated),43*,-9,0,0,6,-5,1%
Cn1c(/C(C#N)=C/C2CC=CCC2)nc2ccccc21 (configuration not stated),-1,6,-1,-12,3,.,.
O=C(Nc1ccccc1)/C(=C/c1ccc2c(c1)OCO2)NC(=O)c1ccco1,52*,0,0,-7,3,2,0%
COC(=O)c1nnn(-c2nc(N(C)C)nc(N(C)C)n2)c1C,57*,-12,-1,-4,19,-4,-1%
CCOC(=O)N1CCN(C(=O)CCS(=O)(=O)c2cc3c(cc2Cl)NC(=O)CO3)CC1,0,21,0,-11,4,.,.
Cc1nc(-c2ccc(S(=O)(=O)Nc3ccccc3C)cc2)co1,3,-23,0,-7,14,.,.
CCS(=O)(=O)c1oc(-c2ccc(F)cc2)nc1S(=O)(=O)c1ccccc1,2,29,0,4,10,.,.
COc1cccc(NC(=O)Cc2cccs2)c1,-3,-14,0,-4,4,.,.
SMILES,TRHR enhancer-1,D1 antagonist,TRHR agonist-1,D1 PAM,D1 ag,TRHR enhancer-2,TRHR agonist-2
O=C(NC(=S)Nc1cccc2c(O)cccc12)c1ccccc1[N+](=O)[O-],50*,2,0,0,0,-2,0%
O=C(COC(=O)c1cccnc1Cl)Nc1cccc(S(=O)(=O)N2CCCCC2)c1,54*,-5,0,-1,16,-6,4%
COc1ccc(N/N=C(\C#N)C(N)=O)cc1,45*,6,0,5,1,10,1%
CC(C)(C)NC(=O)NC(=O)COC(=O)c1cccc(F)c1,-5,-7,-1,1,0,.,.
NC(=O)c1c(NC(=O)CN2CCOCC2)sc2c1CCC2,66*,9,0,-5,2,-16,2%
Cc1cc(C)cc(Nc2cc(C(=O)NC3CCCCC3)c3ccccc3n2)c1,7,4,-1,-2,0,.,.
O=C(CNC(=O)c1ccccc1)OC(Cc1ccccc1)C(=O)Nc1cc(C(F)(F)F)ccc1Cl (configuration not stated),-7,-6,-3,-3,3,.,.
COc1ccc(Oc2nccc(OC)c2C#N)cc1,43*,-17,0,-3,3,-4,-1%
CNc1nc(-c2ccc3c(c2)CCN3C(=O)c2cccc(F)c2)cs1,-9,-18,-1,-4,3,.,.
Cc1ccc(OCCCn2ccnc2)c([N+](=O)[O-])c1,-2,-6,0,1,1,.,.
CC(C)c1ccc(N2C(=O)CS(=O)(=O)C23C(=O)N(Cc2cccc(F)c2)c2ccccc23)cc1 (configuration not stated),-15,-3,1,-5,5,.,.
O=C(Nc1ccc(F)cc1F)NC1CCN(S(=O)(=O)c2ccc(F)cc2)CC1,-1,-8,0,-1,2,.,.
COc1ccc(CN2CCN(Cc3ccc(CO)o3)CC2CCO)cc1C (configuration not stated),57*,3,0,1,5,-1,1%
COCCN1CCN(Cc2cn(C)nc2-c2ccc(Oc3ccccc3)cc2)CC1,44*,-4,0,2,8,-5,2%
COc1ccc(NC(=O)c2cn(CC(C)C)c(=O)c3cc(OC)c(OC)cc23)cc1Cl,0,-15,0,1,1,.,.
O=C(C1=C(O)C(=O)N(c2nccs2)C1c1ccccc1)c1cc2ccccc2o1 (configuration not stated),2,-14,57*,0,107*,?,4.6µM*
CC1CCCC(NC(=O)C2c3ccccc3C(=O)N2Cc2cccs2)C1C (configuration not stated),44*,5,0,-4,0,-14,1%
